# Screening data from PubChem.
# TMEM16A inh = TMEM16A chloride channel inhibitors, primary screen, cell-based, HTS. HEK293 TMEM16A/YFP iodide influx fluorescence, ionomycin. AID 588511, 2011. Anoctamin-1 (Mus musculus), Q8BHY3. normalized B-score (activity score, 25-100; higher = stronger inhibition) at 10 µM. hit rate 1.2% among 310,000;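 active = ratio plate-corrected score three or more library SD toward inhibition, starting fluorescence score within five deviations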;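 note: score derived from kinetic fluorescence span divided by baseline fluorescence per well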
# PKA-R1A activ = activators of PKA-R1A holoenzyme, primary screen, biochemical, fluorescence polarization, Cy5-IP20, bovine R1A, mouse PKAc | hit rate 0.083% among 340,000 | PKA-R1A dissociation; scaled: DMSO 0%, 113 µM cGMP 100% | cAMP-dependent protein kinase type I-alpha regulatory subunit (Bos taurus) + … | AID 504707, 2011 | activation, % at 11.4 µM;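 active = percent activation above the mean of all tested compounds plus 3 SD, cut at about 19% in these data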;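 note: higher means more PKAc released from R1A so a rise in polarization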
# TMEM16A act = TMEM16A chloride channel activators or potentiators, primary screen, cell-based, HTS; Anoctamin-1 (Mus musculus), Q8BHY3; HEK293 TMEM16A/YFP-H148Q/I152L, iodide quench fluorescence; hits give low values; B-score at 10 µM; hit rate 0.3% among 340,000;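 active = fluorescence-ratio B-score plate-corrected deviation score at least 3 library SD below zero, with starting fluorescence score within 5 deviations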;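 note: channel opened by trigger with iodide after compound preincubation; score built on the fluorescence ratio of max minus min over baseline; more negative score means more quench and so TMEM16A activation or potentiation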
# PKA-R2B activ = activators of PKA-R2B holoenzyme, primary screen, biochemical, fluorescence polarization, Cy5-IP20, human | cAMP-dependent protein kinase catalytic subunit beta (Homo sapiens) + cAMP-dependent … | PKA-R2B holoenzyme dissociation; R2B truncated from residue 108, S112A mutant; 0% DMSO only, 100% 113 µM cGMP | activation, % at 11.4 µM | hit rate 0.079% among 340,000;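 active = activation above a cutoff set at the mean over all compounds plus 3 SD, cut at about 18% in these data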;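 note: higher means more holoenzyme dissociation and a rise in polarization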
# CHT block = inhibitors of human choline transporter CHT. High affinity choline transporter 1 (Homo sapiens), Q9GZV3. CHT-expressing cells, membrane potential dye, choline response; hits give low values. B-score at 10 µM. hit rate 0.86% among 310,000;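 active = B-score over 3 SD under the library average, and starting fluorescence ratio not unusually high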;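 note: choline stimulus applied at its EC90 after an EC20 pre-addition; B-score computed on integrated fluorescence ratio after choline addition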
# Target sequence (Q9GZV3 whole entry, looked up): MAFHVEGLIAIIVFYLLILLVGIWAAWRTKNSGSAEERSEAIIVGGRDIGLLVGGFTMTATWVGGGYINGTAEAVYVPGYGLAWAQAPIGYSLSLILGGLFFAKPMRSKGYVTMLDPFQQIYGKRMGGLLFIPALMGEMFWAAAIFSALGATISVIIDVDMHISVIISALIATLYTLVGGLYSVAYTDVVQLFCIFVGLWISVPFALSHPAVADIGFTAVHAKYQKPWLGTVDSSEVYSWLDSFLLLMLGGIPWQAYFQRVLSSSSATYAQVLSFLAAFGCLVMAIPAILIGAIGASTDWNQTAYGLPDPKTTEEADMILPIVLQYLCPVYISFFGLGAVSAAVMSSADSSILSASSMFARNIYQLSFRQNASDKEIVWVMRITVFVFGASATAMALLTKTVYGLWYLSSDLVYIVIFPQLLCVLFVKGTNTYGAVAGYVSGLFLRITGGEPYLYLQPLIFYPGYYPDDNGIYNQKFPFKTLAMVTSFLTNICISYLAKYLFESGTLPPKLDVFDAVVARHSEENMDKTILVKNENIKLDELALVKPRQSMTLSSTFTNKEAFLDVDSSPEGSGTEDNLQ
# CHT PAM = CHT positive allosteric modulators, primary screen, cell-based, membrane potential dye, choline EC20; High affinity choline transporter 1 (Homo sapiens), Q9GZV3; CHT-expressing cells; hits give high values; LV-AA mutant CHT in HEK293 cells; B-score at 10 µM; hit rate 0.49% among 310,000; AID 488977, 2010;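 active = initial fluorescence not abnormally high and integrated response B-score, plate-corrected, over 3 SD above library mean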
# CHT activ conf = CHT activators, confirmation, cell-based, membrane potential dye, duplicate; shares compounds with CHT PAM; CHT-expressing cells, membrane potential dye fluorescence (FDSS); % of choline EC20–EC90 response window; HEK293 expressing CHT LV-AA mutant; choline added at its EC20; activation, % at 10 µM; hit rate 91% among 2,500; AID 504833, 2011;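 active = primary screen active, with duplicate mean activation above negative control mean plus 3 SD, cut at about 11% in these data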
# HEK293 MP dye = membrane potential response in parental HEK293 cells, counter-screen for CHT activator project, cell-based, membrane potential dye | shares compounds with CHT PAM | membrane potential dye fluorescence (FDSS); measured after EC20 choline addition | ratio readout change at 10 µM, hits read low | hit rate 62% among 2,500 | AID 623908, 2012;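 active = duplicate-averaged ratio beyond 3 SD from buffer wells, up or down, though filed actives are nearly all decreases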
# Numbers without * were called inactive; i = inactive; x = no result shown. Shown are actives, neighbours in structure and some others; about 2.5% of the full set was active somewhere.
SMILES,TMEM16A inh,PKA-R1A activ,TMEM16A act,PKA-R2B activ,CHT block,CHT PAM,CHT activ conf,HEK293 MP dye
COc1ccc(S(N)(=O)=O)cc1C(=O)OCCCOc1ccc(F)cc1,i,2.5,i,-2.5,i,i,x,x
COc1ccc(-c2csc3nc(C)nc(N4CCCCC4)c23)cc1OC,i,-7.9,i,-12.3,i,i,26.7*,i
CC1CCCCC1NC(=O)CSc1nnnn1C (configuration not stated),x,3.9,i,-2.8,x,x,x,x
O=C1c2cc(S(=O)(=O)NCCO)ccc2-c2ccc(S(=O)(=O)NCCO)cc21,i,0.8,i,8.3,i,i,41.0*,-35*
CCCc1ccc2oc(C(=O)N(Cc3nccn3C)C(C)C)c(C)c2c1,i,10.3,i,-0.8,i,i,x,x
O=C(COC(=O)CCc1ccccc1)Nc1cc(S(=O)(=O)N2CCOCC2)ccc1N1CCCC1,i,6.4,i,5.9,i,i,x,x
COc1ccc(Cn2c(-c3ccc(C)cc3)nc3c(c(=O)c4ccccc4n3C)c2=O)cc1,i,-7.6,i,6.6,i,i,x,x
OCCN(CCCn1c(-c2ccncc2)nc2ccccc21)c1nc(CN2CCCCC2)cs1,i,1.7,i,-0.2,i,i,59.6*,-43.9*
Cc1cccc(-c2ncc(CN3CCN(C4CCCC4)C(CCO)C3)cn2)c1 (configuration not stated),i,-4.5,i,-1.5,i,i,x,x
Cc1cc(NC(=O)c2ccc3c(c2)C(=O)N(C)C3=O)no1,i,0.8,i,4.6,i,i,44.4*,-41.9*
N#C/C(=C\c1ccc(O)c([N+](=O)[O-])c1)c1nc2ccccc2s1,x,3.3,i,10.0,x,x,x,x
COCCn1c(Cc2ccccc2)nnc1SCc1ccc([N+](=O)[O-])cc1,i,-11.6,i,-6.0,i,i,20.7*,i
O=C1C(NS(=O)(=O)c2cccs2)=C(N2CCOCC2)C(=O)c2ccccc21,i,-7.5,i,-4.4,i,7.17*,40.8*,-40.5*
Cc1ccc2cccc(OCc3nnc(SCC(=O)O)n3C)c2n1,i,-4.7,i,1.9,i,i,50.7*,-53.2*
CCCCCCn1c(CN2CCN(CCO)CC2)nc2c1c(=O)n(C)c(=O)n2C,i,-2.8,i,-2.6,i,8.1*,59.7*,-55.7*
Cn1c(=O)c2c(nc(N3CCOCC3)n2CCSc2ncccn2)n(C)c1=O,i,6.6,i,1.7,i,8.62*,74.6*,-78.9*
O=c1c2oc3ccccc3c2ncn1Cc1ccc(F)cc1,i,-10.8,i,-0.4,i,i,x,x
C=CCn1c(C(C)NC(=O)c2cccc(C)c2)n[nH]c1=S (configuration not stated),i,-8.2,i,0.0,i,i,x,x
O=Cc1ccc(O)cc1O,i,-20.0,i,7.6,i,i,x,x
Cc1ccc(-c2c[n+](Cc3cccc(Cl)c3)c3n2CCC3)cc1,i,2.9,i,1.5,i,7.96*,55.8*,-39.6*
